What was measured:
Assay in all cases: PBM binding z-score (relative to random genomic background probes); higher = stronger binding; sequences stand for … in GC…GCGATTGACAGCGTAGAATGAAGG
[1] = system: FXR:RXRa (NR concentration 270 nM, RXRa partner concentration 90 nM)
Summary of the method: (§1)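 For binding z-scores, the reference was random background probes on custom Agilent 4×180K protein-binding microarrays. These arrays were incubated 1 h with ligand-free nuclear receptor dimers in PBS pH 7.4, 2% milk, 0.02% Triton X-100, 1 mM DTT, 0.2 mg/mL BSA and 0.4 mg/ml salmon testes DNA. Fluorescence was scanned after antibody detection of each partner (one per run) and regression-normalized.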

[2] = system: LXRa:RXRa (NR concentration 270 nM, RXRa partner concentration 90 nM)
Summary of the method: as §1

[3] = system: LXRa homodimer (NR concentration 270 nM)
Summary of the method: as §1

[4] = system: LXRb:RXRa (NR concentration 270 nM, RXRa partner concentration 90 nM)
Summary of the method: as §1

[5] = system: LXRb homodimer (NR concentration 270 nM)
Summary of the method: as §1

[6] = system: PPARa:RXRa (NR concentration 270 nM, RXRa partner concentration 90 nM)
Summary of the method: as §1

[7] = system: PPARg:RXRa (NR concentration 180 nM, RXRa partner concentration 90 nM)
Summary of the method: as §1

[8] = system: PPARg:RXRa 270nM:90nM, anti-RXR (NR concentration 270 nM, RXRa partner concentration 90 nM)
Summary of the method: as §1

[9] = system: PPARg:RXRa 30nM:10nM, anti-RXR (NR concentration 30 nM, RXRa partner concentration 10 nM)
Summary of the method: as §1

[10] = system: PPARg:RXRa 90nM:30nM, anti-RXR (NR concentration 90 nM, RXRa partner concentration 30 nM)
Summary of the method: as §1

[11] = system: PPARg:RXRa DBDmut IVT, anti-RXR (DBD mutation: RXRa K156A/R161A, NR concentration 270 nM, RXRa partner concentration 90 nM)
Summary of the method: as §1

[12] = system: PPARg:RXRa IVT, anti-PPARg (NR concentration 270 nM, RXRa partner concentration 90 nM)
Summary of the method: as §1

[13] = system: PPARg DBDmut:RXRa IVT, anti-PPARg (DBD mutation: PPARg1 K132A/R137A, NR concentration 270 nM, RXRa partner concentration 90 nM)
Summary of the method: as §1

[14] = system: PPARg DBDmut IVT, anti-PPARg (DBD mutation: PPARg1 K132A/R137A, NR concentration 270 nM)
Summary of the method: as §1

[15] = system: PPARg homodimer (NR concentration 180 nM)
Summary of the method: as §1

[16] = system: PXR:RXRa (NR concentration 270 nM, RXRa partner concentration 90 nM)
Summary of the method: as §1

[17] = system: PXR homodimer (NR concentration 270 nM)
Summary of the method: as §1

[18] = system: RARa:RXR (NR concentration 270 nM, RXRa partner concentration 90 nM)
Summary of the method: as §1

[19] = system: RARa homodimer (NR concentration 270 nM)
Summary of the method: as §1

[20] = system: RARb:RXRa (NR concentration 270 nM, RXRa partner concentration 90 nM)
Summary of the method: as §1

| Sequence | PBM binding z-score [1] | PBM binding z-score [2] | PBM binding z-score [3] | PBM binding z-score [4] | PBM binding z-score [5] | PBM binding z-score [6] | PBM binding z-score [7] | PBM binding z-score [8] | PBM binding z-score [9] | PBM binding z-score [10] | PBM binding z-score [11] | PBM binding z-score [12] | PBM binding z-score [13] | PBM binding z-score [14] | PBM binding z-score [15] | PBM binding z-score [16] | PBM binding z-score [17] | PBM binding z-score [18] | PBM binding z-score [19] | PBM binding z-score [20] |
| --- | --- | --- | --- | --- | --- | --- | --- | --- | --- | --- | --- | --- | --- | --- | --- | --- | --- | --- | --- | --- |
| ACTAGCAGGCCAAGATTGGGTCACTCAAACAAAG | -0.0447 | -0.288 | -0.493 | 0.338 | -0.861 | 1.33 | 0.272 | 0.402 | -0.526 | -0.361 | 0.594 | 1.6 | -0.903 | -0.363 | 0.0638 | 0.192 | -0.441 | 0.988 | -0.597 | 1.47 |
| CAAACTAGGTCAAGAGGTCAAATTCCGCTTCCCG | 7.41 | 6.59 | 7.45 | 6.01 | 2.95 | 6.83 | 9.67 | 8.42 | 7.02 | 8.9 | 7.98 | 8.45 | 2.67 | 2.22 | 6.39 | 6.47 | 2.4 | 7.61 | 2.96 | 5.63 |
| GGAACCAGGGCAAAGTTGATAGCATCTGTCGACG | 0.769 | 0.723 | -0.0781 | 0.931 | 0.32 | 4.38 | 7.33 | 7.61 | 6.29 | 7.86 | 4.31 | 4.92 | 0.131 | 1.82 | 1.1 | 0.754 | 0.639 | 0.798 | 0.36 | 2.22 |
| ACCTCTAGGTAACCAAGTTCAGTGAATGCCGAAC | 0.335 | 0.537 | 0.553 | 0.37 | -0.0596 | 0.625 | 0.296 | 0.581 | -0.247 | 0.404 | 3.87 | 2.09 | 0.112 | 0.237 | -0.00896 | 1.65 | 1.47 | 0.453 | -0.355 | 0.936 |
| TCTTTTAGATCAACAGGAGGTTAAGAAAGATCGA | 1.27 | 1.43 | 0.248 | 1.57 | 0.898 | 1.55 | 0.2 | 2.27 | 3.57 | 3.17 | 2.11 | 0.854 | 1.33 | 1.69 | 0.914 | 1.3 | 0.393 | 1.6 | 0.513 | 0.952 |
| ACTATTTGGTCAGCTGAGGTCACACACAATTCGG | 3.54 | 3.48 | 2.98 | 3.81 | 1.88 | 3.9 | 1.86 | 2.4 | 0.852 | 1.66 | 1.59 | 2.69 | 1.5 | 1.46 | 2.9 | 5.26 | 1.97 | 4.3 | 1.66 | 3.65 |
| CCTACTGGGCCAAAAGTCATTGATTCCAATGCTC | -0.29 | 0.0265 | -0.0792 | 0.111 | -0.713 | 3.54 | 7.06 | 7.89 | 8.84 | 9.3 | 4.9 | 4.42 | -0.0689 | -0.159 | 0.216 | -0.153 | -0.589 | 0.273 | 0.25 | 0.447 |

From the supplement of paper PMC6555819
